Experimental data published in the supplement of paper PMC10849652.
Of roughly 7,900 targets only a part is listed; those with a hit were picked by preference. About 0.6% of all pairs of compound and target were hits. Unmarked numbers belong to inactive results.

Tests used:
Test in all cases: log2 fold change, soluble protein after heating vs DMSO (PISA); higher = thermal stabilisation; K562 cells, 10 uM, 30 min; active = over 0.2 and 3.5 SD of the protein, either way, in both replicates (recomputed)
[1] = compound: NC(=O)Nc1cc(-c2cccc(F)c2)sc1C(=O)N[C@H]1CCCNC1
In short: (§1)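 K562 cells at 2×10^6 cells/mL were treated for 30 min with 10 μM compound, and aliquots were heated for 3 min over 48°C-58°C before pooling. Extraction used PBS with 0.5% NP-40 at 4°C, and soluble protein was the supernatant after 21,000xg for 90 min, measured by TMTpro 16plex LC-MS/MS with channel sums equalised. Thermal stability values, relative to control samples and from duplicates, are log2 fold changes.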

[2] = compound: NC(=O)c1cnc(N[C@@H]2CCCC[C@@H]2N)nc1Nc1cccc(-n2nccn2)c1
In short: as §1

[3] = compound: NC1(c2ccc(-c3nc4ccn5c(=O)[nH]nc5c4cc3-c3ccccc3)cc2)CCC1
In short: as §1

[4] = compound: NCC(=O)Nc1ccc(-n2nc(C(F)(F)F)cc2-c2ccc3c(ccc4ccccc43)c2)cc1
In short: as §1

entinostat = compound: Nc1ccccc1NC(=O)c1ccc(CNC(=O)OCc2cccnc2)cc1 [entinostat]
In short: as §1

vorinostat = compound: O=C(CCCCCCC(=O)Nc1ccccc1)NO [vorinostat]
In short: as §1

citarinostat = compound: O=C(CCCCCCNC(=O)c1cnc(N(c2ccccc2)c2ccccc2Cl)nc1)NO [citarinostat]
In short: as §1

silmitasertib = compound: O=C(O)c1ccc2c(c1)nc(Nc1cccc(Cl)c1)c1ccncc12 [silmitasertib]
In short: as §1

[5] = compound: O=C1NC(=O)C(c2cnc3ccccn23)=C1c1cn2c3c(cc(F)cc13)CN(C(=O)N1CCCCC1)CC2
In short: as §1

[6] = compound: c1cc(OCCN2CCCCC2)cc(-c2n[nH]c3ccc(-c4nnc[nH]4)cc23)c1
In short: as §1

entospletinib = compound: c1cn2cc(-c3ccc4cn[nH]c4c3)nc(Nc3ccc(N4CCOCC4)cc3)c2n1 [entospletinib]
In short: as §1

Chain of UniProt Q96T51 (Q96T51 whole entry, looked up): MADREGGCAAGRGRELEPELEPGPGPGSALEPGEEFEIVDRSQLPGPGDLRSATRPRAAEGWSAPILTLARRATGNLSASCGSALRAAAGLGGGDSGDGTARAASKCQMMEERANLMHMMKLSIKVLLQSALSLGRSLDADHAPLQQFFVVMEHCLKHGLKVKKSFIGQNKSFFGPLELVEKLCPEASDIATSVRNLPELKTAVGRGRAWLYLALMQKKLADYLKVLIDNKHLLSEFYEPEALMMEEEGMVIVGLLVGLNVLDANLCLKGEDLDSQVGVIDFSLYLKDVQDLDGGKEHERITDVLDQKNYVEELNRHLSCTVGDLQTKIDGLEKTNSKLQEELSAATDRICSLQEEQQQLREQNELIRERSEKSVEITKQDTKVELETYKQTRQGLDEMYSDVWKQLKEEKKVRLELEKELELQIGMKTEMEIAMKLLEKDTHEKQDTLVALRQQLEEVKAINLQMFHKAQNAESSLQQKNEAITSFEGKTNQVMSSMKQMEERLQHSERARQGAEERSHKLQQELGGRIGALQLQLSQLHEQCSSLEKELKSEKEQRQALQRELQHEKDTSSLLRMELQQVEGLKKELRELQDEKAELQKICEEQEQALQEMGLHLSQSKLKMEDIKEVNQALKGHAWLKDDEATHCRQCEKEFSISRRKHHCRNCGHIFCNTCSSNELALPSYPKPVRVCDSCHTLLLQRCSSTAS
Chain of UniProt Q8NEM2 (Q8NEM2 whole entry, looked up): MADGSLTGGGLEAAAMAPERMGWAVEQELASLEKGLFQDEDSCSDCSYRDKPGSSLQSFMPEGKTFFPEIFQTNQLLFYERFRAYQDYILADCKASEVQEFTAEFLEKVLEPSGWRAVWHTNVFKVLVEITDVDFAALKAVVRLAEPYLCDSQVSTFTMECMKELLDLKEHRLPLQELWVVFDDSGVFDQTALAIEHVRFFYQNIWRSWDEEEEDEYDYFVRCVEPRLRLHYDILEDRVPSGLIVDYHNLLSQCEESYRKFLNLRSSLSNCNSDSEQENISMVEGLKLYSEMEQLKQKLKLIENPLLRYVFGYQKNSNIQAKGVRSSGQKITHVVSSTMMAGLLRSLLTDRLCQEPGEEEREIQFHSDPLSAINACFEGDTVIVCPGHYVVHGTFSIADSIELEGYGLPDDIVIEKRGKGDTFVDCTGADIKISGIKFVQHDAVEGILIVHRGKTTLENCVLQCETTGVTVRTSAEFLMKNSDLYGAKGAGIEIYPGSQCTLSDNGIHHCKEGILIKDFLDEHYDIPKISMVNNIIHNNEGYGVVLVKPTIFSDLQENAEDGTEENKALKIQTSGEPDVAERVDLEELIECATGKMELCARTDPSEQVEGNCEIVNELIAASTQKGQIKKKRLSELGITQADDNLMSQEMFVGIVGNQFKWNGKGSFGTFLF
Chain of UniProt Q8NBX0 (Q8NBX0 whole entry, looked up): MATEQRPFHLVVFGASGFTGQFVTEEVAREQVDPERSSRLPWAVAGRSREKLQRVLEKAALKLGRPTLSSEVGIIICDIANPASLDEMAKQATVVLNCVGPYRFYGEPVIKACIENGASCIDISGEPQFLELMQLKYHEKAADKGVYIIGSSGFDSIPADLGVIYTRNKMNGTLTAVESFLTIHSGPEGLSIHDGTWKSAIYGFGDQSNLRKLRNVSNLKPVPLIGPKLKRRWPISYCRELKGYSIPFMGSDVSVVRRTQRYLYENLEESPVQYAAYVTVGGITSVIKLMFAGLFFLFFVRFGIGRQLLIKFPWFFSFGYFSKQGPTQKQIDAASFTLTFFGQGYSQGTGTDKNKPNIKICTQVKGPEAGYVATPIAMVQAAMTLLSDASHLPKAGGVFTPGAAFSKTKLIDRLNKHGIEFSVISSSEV
Chain of UniProt Q86TU7 (Q86TU7 whole entry, looked up): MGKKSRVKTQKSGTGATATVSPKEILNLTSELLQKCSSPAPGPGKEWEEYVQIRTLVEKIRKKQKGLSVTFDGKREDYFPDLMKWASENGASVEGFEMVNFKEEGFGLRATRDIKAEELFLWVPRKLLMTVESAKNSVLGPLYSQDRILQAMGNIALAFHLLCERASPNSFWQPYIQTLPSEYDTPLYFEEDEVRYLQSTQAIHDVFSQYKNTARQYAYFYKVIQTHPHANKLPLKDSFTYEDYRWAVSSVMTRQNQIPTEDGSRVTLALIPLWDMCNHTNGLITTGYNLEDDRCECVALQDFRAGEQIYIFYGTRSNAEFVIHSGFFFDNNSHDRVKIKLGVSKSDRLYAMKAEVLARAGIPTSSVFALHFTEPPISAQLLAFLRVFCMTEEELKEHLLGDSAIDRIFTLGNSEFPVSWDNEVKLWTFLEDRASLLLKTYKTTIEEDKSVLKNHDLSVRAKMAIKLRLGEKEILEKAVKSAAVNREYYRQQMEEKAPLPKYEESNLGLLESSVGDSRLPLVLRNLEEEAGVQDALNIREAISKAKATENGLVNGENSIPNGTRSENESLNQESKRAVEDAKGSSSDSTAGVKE
Chain of UniProt Q96DX4 (Q96DX4 whole entry, looked up): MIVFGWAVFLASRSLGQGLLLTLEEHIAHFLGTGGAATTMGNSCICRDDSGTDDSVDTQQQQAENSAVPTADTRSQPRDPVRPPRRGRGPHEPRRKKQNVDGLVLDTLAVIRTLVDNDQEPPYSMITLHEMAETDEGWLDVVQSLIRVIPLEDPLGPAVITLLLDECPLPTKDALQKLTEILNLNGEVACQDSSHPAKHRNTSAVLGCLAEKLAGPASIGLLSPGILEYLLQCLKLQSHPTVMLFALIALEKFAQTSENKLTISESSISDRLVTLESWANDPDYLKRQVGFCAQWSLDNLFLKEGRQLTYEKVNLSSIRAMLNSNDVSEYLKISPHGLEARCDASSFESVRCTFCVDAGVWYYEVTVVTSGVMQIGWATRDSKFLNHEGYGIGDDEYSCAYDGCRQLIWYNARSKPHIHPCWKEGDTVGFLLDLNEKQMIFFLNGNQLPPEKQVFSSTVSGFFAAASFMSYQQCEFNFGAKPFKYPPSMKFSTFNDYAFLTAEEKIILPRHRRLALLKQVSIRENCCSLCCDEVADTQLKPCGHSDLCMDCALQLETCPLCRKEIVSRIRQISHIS
Chain of UniProt Q9P2N5 (Q9P2N5 whole entry, looked up): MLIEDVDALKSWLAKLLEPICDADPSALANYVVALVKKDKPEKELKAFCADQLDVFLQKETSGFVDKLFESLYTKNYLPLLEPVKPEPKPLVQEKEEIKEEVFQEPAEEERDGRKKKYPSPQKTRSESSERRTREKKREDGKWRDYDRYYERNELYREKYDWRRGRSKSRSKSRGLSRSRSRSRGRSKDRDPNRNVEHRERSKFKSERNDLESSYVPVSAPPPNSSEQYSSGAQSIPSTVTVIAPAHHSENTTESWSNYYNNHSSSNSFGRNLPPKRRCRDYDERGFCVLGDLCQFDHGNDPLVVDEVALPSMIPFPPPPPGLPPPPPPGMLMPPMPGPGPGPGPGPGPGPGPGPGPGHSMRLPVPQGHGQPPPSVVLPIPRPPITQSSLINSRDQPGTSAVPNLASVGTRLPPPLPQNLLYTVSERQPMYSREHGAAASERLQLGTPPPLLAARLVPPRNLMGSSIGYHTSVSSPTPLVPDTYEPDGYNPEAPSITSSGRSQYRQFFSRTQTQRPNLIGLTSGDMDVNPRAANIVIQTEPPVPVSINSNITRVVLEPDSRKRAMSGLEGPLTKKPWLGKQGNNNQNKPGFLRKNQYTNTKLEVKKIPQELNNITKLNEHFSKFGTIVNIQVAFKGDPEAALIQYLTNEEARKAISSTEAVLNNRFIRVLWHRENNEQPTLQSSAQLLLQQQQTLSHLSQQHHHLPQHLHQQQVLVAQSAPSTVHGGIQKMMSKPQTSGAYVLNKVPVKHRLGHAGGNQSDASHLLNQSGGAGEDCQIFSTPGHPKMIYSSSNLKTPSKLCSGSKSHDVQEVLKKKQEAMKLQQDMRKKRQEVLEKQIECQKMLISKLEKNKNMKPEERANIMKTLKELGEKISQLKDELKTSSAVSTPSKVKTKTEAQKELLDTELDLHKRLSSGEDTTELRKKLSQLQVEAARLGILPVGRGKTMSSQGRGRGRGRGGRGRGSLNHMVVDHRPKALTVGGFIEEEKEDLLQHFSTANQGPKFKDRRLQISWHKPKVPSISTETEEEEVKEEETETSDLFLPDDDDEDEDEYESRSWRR
Chain of UniProt Q8N0T1 (Q8N0T1 whole entry, looked up): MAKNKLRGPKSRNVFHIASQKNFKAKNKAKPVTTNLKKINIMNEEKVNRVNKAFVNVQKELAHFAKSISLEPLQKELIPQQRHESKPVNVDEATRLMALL
Chain of UniProt Q15287 (Q15287 whole entry, looked up): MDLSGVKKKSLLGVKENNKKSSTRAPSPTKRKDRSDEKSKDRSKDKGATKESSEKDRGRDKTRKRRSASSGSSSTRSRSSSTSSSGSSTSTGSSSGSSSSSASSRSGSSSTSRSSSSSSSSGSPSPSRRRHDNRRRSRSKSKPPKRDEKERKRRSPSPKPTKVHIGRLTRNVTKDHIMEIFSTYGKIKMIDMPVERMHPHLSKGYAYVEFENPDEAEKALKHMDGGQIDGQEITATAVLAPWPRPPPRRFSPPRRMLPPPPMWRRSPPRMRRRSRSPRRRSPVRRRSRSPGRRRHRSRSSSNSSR
Chain of UniProt O14796 (O14796 whole entry, looked up): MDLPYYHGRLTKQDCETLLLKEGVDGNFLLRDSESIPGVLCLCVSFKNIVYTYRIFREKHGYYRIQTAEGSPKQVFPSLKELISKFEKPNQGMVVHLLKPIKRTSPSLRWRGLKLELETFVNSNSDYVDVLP
Chain of UniProt Q99643 (Q99643 whole entry, looked up): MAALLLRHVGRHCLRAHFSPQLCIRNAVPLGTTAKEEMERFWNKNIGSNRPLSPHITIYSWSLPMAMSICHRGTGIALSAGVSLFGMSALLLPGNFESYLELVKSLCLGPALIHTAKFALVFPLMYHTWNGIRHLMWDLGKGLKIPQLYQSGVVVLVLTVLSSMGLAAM
Chain of UniProt P62070 (P62070 whole entry, looked up): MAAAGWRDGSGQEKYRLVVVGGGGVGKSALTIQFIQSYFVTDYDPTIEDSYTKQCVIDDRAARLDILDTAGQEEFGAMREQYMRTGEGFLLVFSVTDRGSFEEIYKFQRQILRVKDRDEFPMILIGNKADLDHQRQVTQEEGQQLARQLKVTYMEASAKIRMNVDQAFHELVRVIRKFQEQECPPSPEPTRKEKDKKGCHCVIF

| Target | log2 fold change [1] | log2 fold change [2] | log2 fold change [3] | log2 fold change [4] | log2 fold change (entinostat) | log2 fold change (vorinostat) | log2 fold change (citarinostat) | log2 fold change (silmitasertib) | log2 fold change [5] | log2 fold change [6] | log2 fold change (entospletinib) |
| --- | --- | --- | --- | --- | --- | --- | --- | --- | --- | --- | --- |
| RPS9 (UniProt P46781) | 0.07 | 0.127 | 0.202 | 0.073 | -0.058 | -0.007 | -0.058 | 0.007 | 0.076 | -0.152 | 0.042 |
| RUFY1 (UniProt Q96T51) | 0.06 | -0.057 | -0.086 | -0.101 | 0.05 | 0.031 | 0.032 | 0.11 | 0.038 | -0.037 | 0.042 |
| RAD51 (UniProt Q06609) | 0.051 | -0.019 | -0.057 | 0.031 | 0.001 | 0.047 | 0.018 | -0.003 | -0.014 | -0.012 | -0.127 |
| SLC18B1 (UniProt Q6NT16) | -0.003 | 0.022 | -0.093 | -0.025 | 0.038 | -0.162 | 0.019 | 0.076 | 0.044 | -0.044 | 0.027 |
| RNF2 (UniProt Q99496) | -0.04 | -0.023 | -0.003 | -0.051 | 0.102 | -0.048 | 0.054 | 0.003 | -0.014 | -0.102 | -0.003 |
| RSPRY1 (UniProt Q96DX4) | -0.054 | 0.051 | -0.104 | 0.061 | -0.016 | -0.02 | -0.075 | 0.028 | -0.072 | -0.008 | -0.023 |
| SH2D1B (UniProt O14796) | -1.1 (active) | 0.04 | -0.135 | -0.024 | 0.055 | 0.101 | 0.413 | -0.111 | -0.018 | -0.062 | -0.372 |
| RPS5 (UniProt P46782) | 0.035 | 0.105 | 0.153 | 0.133 | -0.043 | 0 | -0.052 | -0.07 | 0.094 | -0.12 | 0.037 |
| SDHC (UniProt Q99643) | -0.12 | 0.097 | -0.079 | 0.041 | -0.178 | -0.042 | 0.033 | 0.032 | 0 | -0.062 | 0.032 |
| RIOK2 (UniProt Q9BVS4) | -0.008 | 0.351 (active) | 0.04 | 0.027 | -0.041 | -0.044 | -0.067 | 0.018 | 0.086 | -0.071 | 0.105 |
| RBIS (UniProt Q8N0T1) | -0.021 | -0.029 | 0.02 | 0.02 | 0.019 | 0.014 | 0.092 | -0.009 | -0.002 | -0.078 | -0.031 |
| RBM27 (UniProt Q9P2N5) | -0.151 | -0.015 | -0.058 | -0.042 | 0.044 | 0.125 | 0.04 | -0.078 | -0.056 | -0.064 | 0.054 |
| RRP12 (UniProt Q5JTH9) | 0.062 | 0.188 | 0.089 | 0.051 | 0.081 | 0.072 | -0.064 | 0.121 | 0.119 | 0.216 | -0.132 |
| RSF1 (UniProt Q96T23) | -0.17 | -0.078 | -0.246 | -0.198 | 0.073 | 0.028 | -0.087 | 0.04 | -0.182 | 0.081 | 0.052 |
| SF3B5 (UniProt Q9BWJ5) | 0.081 | 0.043 | -0.034 | 0.038 | 0.116 | -0.004 | -0.016 | 0.016 | -0.127 | 0 | 0.021 |
| SHROOM2 (UniProt Q13796) | 0.024 | -0.09 | 0.275 | 0.006 | -0.037 | 0.068 | 0.057 | -0.141 | -0.088 | 0.057 | -0.173 |
| SHCBP1 (UniProt Q8NEM2) | 0.01 | -0.017 | -0.107 | -0.08 | -0.063 | 0.039 | 0.136 | 0.025 | -0.087 | -0.091 | 0.039 |
| RNPS1 (UniProt Q15287) | -0.019 | -0.39 | 0.097 | 0.031 | -0.06 | 0.024 | 0.038 | -0.111 | -0.018 | -0.146 | 0.064 |
| RCC1 isoform 2 (UniProt P18754) | -0.084 | -0.174 | -0.18 | -0.066 | 0.132 | 0.094 | 0.026 | -0.056 | -0.132 | -0.024 | -0.022 |
| RNASET2 (UniProt O00584) | -0.082 | -0.114 | -0.285 (active) | -0.033 | -0.012 | -0.04 | 0.074 | -0.018 | -0.048 | -0.102 | 0.05 |
| RRAS2 isoform 4 (UniProt P62070) | -0.068 | 0.03 | 0.08 | 0.038 | -0.059 | -0.069 | 0.01 | 0.048 | -0.01 | 0.013 | -0.012 |
| RPS19 (UniProt P39019) | -0.008 | 0.075 | 0.186 | 0.079 | -0.06 | -0.007 | -0.059 | -0.014 | 0.051 | -0.107 | 0.057 |
| RRS1 (UniProt Q15050) | 0.06 | 0.143 | 0.233 | 0.211 | -0.087 | -0.063 | -0.081 | 0.291 | 0.438 | -0.107 | 0.066 |
| SETD3 (UniProt Q86TU7) | -0.007 | -0.019 | -0.045 | -0.002 | -0.02 | -0.035 | -0.015 | 0.007 | -0.022 | 0.031 | 0.001 |
| SCCPDH (UniProt Q8NBX0) | -0.113 | -0.056 | 0.045 | -0.024 | -0.071 | 0.062 | 0.199 | -0.004 | 0.123 | 0.33 | 0.076 |
| RPS3 (UniProt P23396) | -0.006 | 0.05 | 0.117 | 0.033 | -0.055 | 0.015 | -0.035 | -0.008 | 0.029 | -0.145 | 0.063 |
| SEC16A isoform 5 (UniProt O15027) | 0.006 | -0.072 | -0.14 | 0.055 | 0.071 | 0.154 | 0.071 | -0.007 | 0.191 | -0.022 | 0.069 |
| SAMSN1 isoform 3 (UniProt Q9NSI8) | -0.06 | -0.067 | -0.067 | -0.028 | 0.099 | 0.009 | 0.06 | 0.063 | -0.073 | -0.025 | -0.058 |
